# Screening results as filed in PubChem BioAssay.
# HEK293 tox: Cytotoxic Profiling in HEK 293 Cell Line of Diverse Libraries Using Quantitative High-Throughput Screening; 94,000 compounds, 6.6% hits; Potency, µM (highest dose often 115 µM), inactives show at the top dose activity change, negative = cytotoxicity, most hits filed as inhibitors; HEK 293 viability, ATP luminescence (CellTiter-Glo), 48-72 h; also: nearly all actives have a fitted effect of over 60% in size
#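 Read-out: CellTiter-Glo ATP luminescence. Cells: HEK 293, 250 cells/well. Exposure: 48 or 72 hr, 37 degree Celsius.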
# NIH3T3 tox: Cytotoxic Profiling in NIH 3T3 Cell Line of Diverse Libraries Using Quantitative High-Throughput Screening. NIH 3T3 viability, CellTiter-Glo ATP luminescence, 48-72 h. 94,000 compounds, 4.3% hits. Potency, µM (highest dose often 96.7 µM), for the others: at the top dose activity change, negative = cytotoxicity, usual class: inhibitors; also: nearly all actives have a fitted effect of over 55% in size
#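 First NIH 3T3 cells are plated at 400 cells/well; next compound is pinned in; then plates incubate 48 or 72 hr at 37 °C; finally CellTiter-Glo is added and luminescence read after 10 min.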
# GPT2 inhibitor: Primary qHTS assay for inhibitors of Glutamate pyruvate transaminase 2 (GPT2) | AID 1671188, 2021 | Recombinant GPT2, coupled pyruvate oxidase/HRP Amplex Red fluorescence | Potency, µM (doses to about 57.7 µM), for inactives: at the top dose activity change, negative = inhibition, usual class: inhibitors | 100,000 compounds, 0.25% hits | Alanine aminotransferase 2 (Homo sapiens), Q8TD30; also: nearly all actives have a fitted effect of over 60% in size
#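 Recombinant GPT2 (10ng/uL) with 250uM a-KG and 2mM L-alanine, 30 min at room temperature, in HEPES pH 7.5 buffer. Pyruvate detected by pyruvate oxidase/HRP/Amplex Red fluorescence after 30 min in the dark; AOA (50uM) as positive control.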
# FLuc inh: Firefly luciferase inhibition profiling of diverse chemical library using quantitative high-throughput screening; Luciferin 4-monooxygenase (Photinus pyralis), P08659; purified P. pyralis luciferase, luminescence, biochemical; Potency, µM (highest dose often 115 µM), usual class: inhibitors; 76,000 compounds, 2.5% hits; also: nearly all actives have a fitted effect of over 65% in size
#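 Biochemical qHTS: compound (6-point titration) added to 10uM D-luciferin plus 10uM ATP in Tris acetate pH 7.5 buffer with Mg, Tween-20 and BSA, then purified enzyme at 10nM; light output imaged.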
# hNpr1 antagonist: Natriuretic polypeptide receptor (hNpr1) antagonism - Primary qHTS. Atrial natriuretic peptide receptor 1 (Homo sapiens), P16066. HEK293 hNpr1 GloSensor cGMP, ANP-stimulated luminescence. Potency, µM (highest dose often 46.3 µM), for inactives: top-dose activity change, negative = inhibition, most hits filed as inhibitors. 76,000 compounds, 1.6% hits. AID 1347048, 2019; calls by dose curve; also: nearly all actives have a fitted effect of over 60% in size
# Target sequence (P16066 whole entry, looked up): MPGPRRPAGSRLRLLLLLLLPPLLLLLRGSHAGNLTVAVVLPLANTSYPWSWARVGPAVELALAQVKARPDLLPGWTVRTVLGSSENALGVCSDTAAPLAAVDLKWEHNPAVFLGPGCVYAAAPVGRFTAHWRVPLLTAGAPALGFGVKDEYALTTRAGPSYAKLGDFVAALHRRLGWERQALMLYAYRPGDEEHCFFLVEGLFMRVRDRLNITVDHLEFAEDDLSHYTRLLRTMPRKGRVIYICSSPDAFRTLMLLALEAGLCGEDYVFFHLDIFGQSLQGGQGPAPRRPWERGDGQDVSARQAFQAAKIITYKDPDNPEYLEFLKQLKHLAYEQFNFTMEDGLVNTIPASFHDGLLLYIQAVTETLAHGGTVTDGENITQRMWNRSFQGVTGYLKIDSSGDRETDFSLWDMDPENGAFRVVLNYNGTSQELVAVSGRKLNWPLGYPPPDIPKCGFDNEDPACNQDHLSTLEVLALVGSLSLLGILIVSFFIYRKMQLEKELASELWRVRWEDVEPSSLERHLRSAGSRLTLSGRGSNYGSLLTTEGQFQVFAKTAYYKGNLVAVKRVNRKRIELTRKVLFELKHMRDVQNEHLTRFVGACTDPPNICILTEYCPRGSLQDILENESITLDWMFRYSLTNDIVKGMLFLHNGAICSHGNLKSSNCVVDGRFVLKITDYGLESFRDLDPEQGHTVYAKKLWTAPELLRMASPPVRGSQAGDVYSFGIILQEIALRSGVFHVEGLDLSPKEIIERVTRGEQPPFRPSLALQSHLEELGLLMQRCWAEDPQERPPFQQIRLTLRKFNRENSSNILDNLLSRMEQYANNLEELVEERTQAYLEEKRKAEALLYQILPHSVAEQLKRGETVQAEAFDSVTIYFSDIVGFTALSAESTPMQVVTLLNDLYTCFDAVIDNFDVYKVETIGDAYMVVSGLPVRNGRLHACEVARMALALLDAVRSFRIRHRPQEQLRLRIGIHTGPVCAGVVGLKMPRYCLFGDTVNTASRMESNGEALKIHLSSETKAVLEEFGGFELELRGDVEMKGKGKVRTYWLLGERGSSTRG
#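 HEK293 cells stably expressing human Npr1 and cGMP GloSensor pGS-40F, loaded 2 h with 2% GloSensor reagent, given compound 30 min at room temperature. Luminescence read before and 20 min after 0.1 nM hNppA.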
# Numbers without * were called inactive; i = inactive; ? = inconclusive; · = no result shown; ! = a repeat was not active; [ ] = remark or other dose. Hits are enriched below; roughly 10% of the tested compounds scored in any of these assays. Unless noted, calls follow the shape of the dose curve; as a rule, active = well fitted curve in the direction sought with a large enough effect; inconclusive = small, poorly fitted or top-dose-only effect, or another doubt; inactive = no such curve, though single readings can be large; an effect the other way counts as inactive or inconclusive. % is scaled to controls: 0 for no effect and ±100 for the full control effect; potency is read from the fitted curve at half-maximal effect.
SMILES,HEK293 tox,NIH3T3 tox,GPT2 inhibitor,FLuc inh,hNpr1 antagonist
COc1ccc(Nc2ccnc(N3CCC(C(=O)N4CCCCC4)CC3)n2)cc1,?,?,2%,·,·
O=C(NCc1ccc(C(F)(F)F)cc1)[C@@H]1CCCN1c1nccc(Nc2ccccc2Cl)n1,?,?,-10%,·,·
O=C1c2c(nc(CNc3ccccc3Cl)n2Cc2ccccc2)NCCN1CC1CC1,100µM*,89µM*,-8%[88.5 µM],i,-17%[70.6 µM]
CCN1CCN(Cc2ccc(NC(=O)Nc3ccc(Oc4cc(NC)ncn4)cc3)cc2C(F)(F)F)CC1,·,·,i,·,·
O=C1Nc2ccccc2CC12CCN(Cc1ccc(OC(F)(F)F)cc1)C2 (centres undefined),28µM*,?,4%,i,?
Cn1nc(-c2ccncc2)cc1NC(=O)c1ccc(C(F)(F)F)cc1,11µM*,?,-4%,·,·
Cc1ccsc1CNC(=O)c1cccc(C#CC(C)(C)O)c1,?,?,3%,?,-15%
CNC(=O)c1cc(C2CC2)nc2onc(C3CCCN3[S+](=O)([O-])c3ccccc3)c12 (centres undefined),-2%,-2%,·,·,·
CCC(=O)N1CCc2c(C(=O)NCc3ccc(OC)cc3)cccc21,-17%,-16%,-3%,i,-2%
CC(C)C[C@@H]1N[C@H](C(=O)NC(C)C)Cc2cn(Cc3ccccn3)c3cccc1c23,28µM*,45µM*,?,i,-12%[70.6 µM]
COc1cc(OC)cc(C(=O)N2CCC(Cc3nc(-c4ccccc4)no3)CC2)c1,?,?,i,i,?
O=C(c1ccccn1)N1CCC(Cc2ccc(COc3ccncc3)cc2)CC1,?,25µM*,i,·,·
O=C(c1cc(C2CC2)[nH]n1)N(Cc1ccc2c(c1)OCO2)C1CC1,?,-33%,i,28µM*,-7%
Cc1cccc(N(C)c2ccc3nnc(-c4cc(C#N)ccn4)n3n2)c1,?,?,5%[88.5 µM],i,?
O=C(c1cccc(Cl)c1)N1CCC2(CC1)CCN(Cc1cccs1)c1ccccc1O2,28µM*,?,i,i,-5%
O=C(c1cccc(Cl)c1)N1CCCC(C(=O)N2CCC(c3nc4ccncc4[nH]3)CC2)C1 (centres undefined),-27%,?,i,·,·
Cc1nn2c(c1-c1ccccc1Oc1ccccc1)N(C(=O)C1CCC1)CCC2,89µM*,?,-11%[88.5 µM],i,-5%[70.6 µM]
O=C(c1cc2n(n1)CC(c1ccc(Cl)cc1)OC2)N1CCN(c2ccccc2)CC1 (centres undefined),?,?,1%,i,20µM*
COc1ccc2c(c1)CN(CC=C(C)C)C(=O)CCN2CC(O)COc1ccccc1 (centres undefined),79µM*,?,·,·,·
NC(=O)c1noc(CN2CCOc3c(O)cc(-c4csc5ccccc45)cc3C2)n1,?,?,-2%,i,-15%
O=C(c1cccc(OC2CN(C3CCSCC3)C2)c1)N1CCCC1,i,-13%,1%,·,·
CC1(C(=O)NCc2ccccc2)CN(Cc2ccccc2)Cc2ccc(N3CCOCC3)nc21 (centres undefined),50µM*,?,1%,i,-19%
COc1ccc(C(=O)N2CCc3nc(C(C)C)nc(-c4ccc(OC)cc4)c3C2)cc1,-16%,-16%,-28%,i,-5%
COC1CCC(C(=O)N2CCCn3nc(C)c(-c4ccccc4-c4ccccc4)c32)CC1 (centres undefined),?,?,1%[88.5 µM],i,2%[70.6 µM]
Cc1ccc(C(=O)N2CCC3(C2)C(=O)N(CCc2ccccc2)c2ccccc23)cc1 (centres undefined),32µM*!,40µM*!,?,i,-10%
